MazEF act = activators of E. coli MazEF toxin-antitoxin RNase, primary screen, biochemical, fluorescence, uHTS; FAM/BHQ RNA-DNA oligo cleavage fluorescence, 5 h; activation, % at 20 µM; 350,000 tested, 0.32% active; AID 504720, 2011; in the data active = activation above about 50%
Target sequence (P0AE70 whole entry, looked up): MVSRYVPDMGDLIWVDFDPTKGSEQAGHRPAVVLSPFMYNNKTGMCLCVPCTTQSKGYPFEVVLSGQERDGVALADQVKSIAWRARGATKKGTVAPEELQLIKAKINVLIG
Bead autofluor = compound fluorescence in toxin protease inhibitor counterscreen | compound autofluorescence counterscreen, microsphere flow cytometry; stronger effect = higher value | fluorescence intensity (test concentration not listed) | 360,000 tested, 3.1% active; in the data active = fluorescence intensity above about 16000; inconclusive = no clear call, values can overlap the other calls
BoNT-F LC inh = BoNT/F light chain protease inhibitors, primary screen, biochemical, flow cytometry, MLPCN library | Botulinum neurotoxin type F light chain protease (Clostridium botulinum) | Multiplex microsphere protease cleavage assay | inhibition, % at 10 µM | 360,000 tested, 0.22% active | AID 588497, 2011; in the data active = inhibition above about 35%, passing the limit was not always enough; inconclusive = no clear call, values can overlap the other calls; note: plate controls were buffer without enzyme for full effect and enzyme alone for no effect
Anthrax LF prot = Bacillus anthracis LF protease inhibitors, primary screen, biochemical, multiplex microsphere, MLPCN library | inhibition, % at 10 µM | multiplex microsphere protease cleavage assay | Lethal factor (Bacillus anthracis), P15917 | 360,000 tested, 0.12% active; note: plate controls were buffer without enzyme for full effect and enzyme alone for no effect
Vc quorum ag-1 = inducers of Vibrio cholerae quorum light production without autoinducers, primary screen, BH1578 luxS cqsA deficient, single point. activation, % at 18.7 µM. V. cholerae BH1578 lux reporter, luminescence, 6 h. 350,000 tested, 0.16% active; in the data active = activation mostly above about 9.7%, no sharp cut-off; inconclusive = no clear call, values can overlap the other calls; inactive = mostly below about 3.7%
BoNT-A LC inh2 = BoNT/A light chain protease inhibitors, primary screen, biochemical, flow cytometry, MLPCN library; multiplex microsphere protease substrate cleavage; AID 588499, 2011; inhibition, % at 10 µM; 360,000 tested, 0.17% active; note: plate controls were buffer without enzyme for full effect and enzyme alone for no effect
Vc quorum ag-2 = V. cholerae lux activation without autoinducers – BH1578 luxS cqsA deficient, cherry-pick, plate reader, dose response. shares compounds with Vc quorum ag-1. V. cholerae BH1578 lux reporter, luminescence, 6 h. activation, % at 50 µM. 620 tested, under 10 active. AID 602243, 2012; call rule not given here
HeLa tox = HeLa cell cytotoxicity, dose response, cytotoxicity control, 24 h, dry powder; 25 tested, under 10 active; shares compounds with Vc quorum ag-1; AID 624140, 2012; activity change, negative = cytotoxicity, % at 35 µM; HeLa viability, CellTiter-Glo ATP luminescence;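 active = signal drop with fitted half-maximal concentration at or below twice the highest valid dose; inconclusive = flat curve with 30 to 70% loss, or poor fit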
An asterisk follows results filed as active; i = inactive; ? = inconclusive; nt = no result shown; + = active, no number. An excerpt weighted towards active compounds, which were near 3.9% of everything screened. Cut-off read from the data, not from the text of the source, unless noted: active = inhibition above about 30%; inconclusive = no clear call, values can overlap the other calls; inactive = below that.

SMILES	MazEF act	Bead autofluor	BoNT-F LC inh	Anthrax LF prot	Vc quorum ag-1	BoNT-A LC inh2	Vc quorum ag-2	others
CCOC(=O)c1c(-c2ccccc2)csc1NC(=O)c1nn(CC)cc1Br	1	8400	-10	-4	14	0	0
COc1ccc(N2CC(C(=O)N[C@H](C(=O)NC(C)c3ccccc3)C(C)C)CC2=O)cc1 (some centres undefined)	6	6461	0	0	-6	-1	nt
CCN(CC)S(=O)(=O)c1ccc(N2CCOCC2)c(NC(=O)c2cc([N+](=O)[O-])ccc2Cl)c1	3	4323	-2	-1	0	0	nt
CC(C)CC1C(=O)N(Cc2cn(Cc3ccco3)nn2)CCS(=O)(=O)N1Cc1ccc(-c2cccc(N(C)C)c2)cc1 (centres undefined)	4	3481	-5	-8	0	0	nt
CC(=O)c1cccc(NC(=O)CSc2nc(=O)n(CCN3CCOCC3)c3c2CCCC3)c1	0	5992	5	-2	12	-1	1
CCOc1ccc(OCCC(=O)OCC(=O)N2CCN(S(=O)(=O)c3ccc(C)cc3C)CC2)cc1	-2	6150	1	-5	0	-2	nt
COc1ccc2c(c1)CCC(C)N2S(=O)(=O)c1ccc(C2CNC(=O)C2)cc1 (centres undefined)	4	7847	-7	0	21	0	0
Cc1ccc(-n2nnnc2SCC(=O)NCC2CCCO2)cc1C (centres undefined)	3	4707	13	-2	12	6	-101
O=C(O)c1[nH]c2ccccc2c1NS(=O)(=O)Cc1ccccc1	11	16578*	-3	-5	7	0	0
O=c1[nH]c(/C=C/c2ccccc2OC(F)F)nc2c1cnn2-c1ccccc1	13	2418	5	3	i	-1	nt
O=C(CNC(=O)c1ccncc1)Nc1ccc(F)c(F)c1	4	4117	5	-5	12	2	0
CSC1=N/C(=C\c2ccc(F)cc2)C(=O)S1	-4	2623	-5	-2	i	0	nt
Cc1ccc(/C=[N+](\[O-])c2ccc(N(C)C)cc2)c2nsnc12	20	6221	-5	-10	0	2	nt
CCOc1ccc(S(=O)(=O)N(CCO)CCO)cc1-c1nc2c(C(C)(C)C)nn(C)c2c(=O)[nH]1	-3	?	-2	-4	12	-1	0
CCCn1nnnc1NCc1ccc(N2CCCC2)cc1	10	17311*	-13	-3	+	10	nt	HeLa tox=4
CC1CN(C2CCN(S(=O)(=O)Cc3ccccc3)CC2)CC(C)O1 (centres undefined)	1	22746*	2	-2	-18	0	nt
C/C=C/c1cccc(-c2nc(C(=O)N3CCCCC3)cc3c2[C@H](CCO)N(C(=O)NC(C)C)C3)c1	nt	6579	-8	4	nt	-1	nt
COCCNc1nc(-c2ccccc2CO)c2sc(-c3ccccc3)cc2n1	nt	3463	1	4	0	6	nt
O=C(Nc1cccc2cccnc12)c1ccc(Cl)cc1	9	3848	25	-13	i	-4	nt
CC1(C)CC(=O)C(C(C2=C(O)CC(C)(C)CC2=O)c2cccnc2)C(=O)C1 (centres undefined)	7	4231	6	2	0	1	nt
O=C(COC(=O)c1cc(Cl)ccc1Cl)NC1CCCC1	6	3207	0	-4	28*	3	29
O=C(NCc1ccccc1F)C(=O)NCC1CCCN1S(=O)(=O)c1ccccc1 (centres undefined)	-9	6929	11	-2	12	1	1
Cc1cccc(N(Cc2ccccc2)C(=O)c2ccc(CS(C)(=O)=O)cc2)c1	2	5478	10	1	0	1	nt
COC(=O)[C@H](CCSC)NC(=O)NCc1cccs1	-4	8148	-14	-5	0	0	nt
O=C(c1ccc(OC2CCN(CCCc3ccccc3)CC2)cc1)N1CCCC1	1	4234	0	2	0	1	nt
Cc1cc(Oc2ccc(C#N)cc2)nc(N2CCOCC2)n1	-3	2105	-6	-3	25*	-1	0
Nc1ncnc2c1ncn2C1C=C(CO)C(O)C1O (centres undefined)	6	4171	2	0	i	0	nt

Bioassay records: PubChem, several laboratories
